In the supplement of paper PMC11732987, “Enantioselective OTUD7B fragment discovery through chemoproteomics screening and high-throughput optimisation” (Communications Chemistry, 2025):

Legend:
Assay in all cases: log2 ratio of Biotin-Ahx-Ub-VS probe labelling (fragment/DMSO); higher = less target engagement (more negative = stronger competition), active = hit call of the paper (q ≤ 0.05, log2 ratio ≤ -1)
Conditions in all cases: compound concentration: 200 uM; treatment time: 3 h
USP42 = biological target: T1, USP42 (UniProt Q9H9J4)
T1 sequence (whole entry): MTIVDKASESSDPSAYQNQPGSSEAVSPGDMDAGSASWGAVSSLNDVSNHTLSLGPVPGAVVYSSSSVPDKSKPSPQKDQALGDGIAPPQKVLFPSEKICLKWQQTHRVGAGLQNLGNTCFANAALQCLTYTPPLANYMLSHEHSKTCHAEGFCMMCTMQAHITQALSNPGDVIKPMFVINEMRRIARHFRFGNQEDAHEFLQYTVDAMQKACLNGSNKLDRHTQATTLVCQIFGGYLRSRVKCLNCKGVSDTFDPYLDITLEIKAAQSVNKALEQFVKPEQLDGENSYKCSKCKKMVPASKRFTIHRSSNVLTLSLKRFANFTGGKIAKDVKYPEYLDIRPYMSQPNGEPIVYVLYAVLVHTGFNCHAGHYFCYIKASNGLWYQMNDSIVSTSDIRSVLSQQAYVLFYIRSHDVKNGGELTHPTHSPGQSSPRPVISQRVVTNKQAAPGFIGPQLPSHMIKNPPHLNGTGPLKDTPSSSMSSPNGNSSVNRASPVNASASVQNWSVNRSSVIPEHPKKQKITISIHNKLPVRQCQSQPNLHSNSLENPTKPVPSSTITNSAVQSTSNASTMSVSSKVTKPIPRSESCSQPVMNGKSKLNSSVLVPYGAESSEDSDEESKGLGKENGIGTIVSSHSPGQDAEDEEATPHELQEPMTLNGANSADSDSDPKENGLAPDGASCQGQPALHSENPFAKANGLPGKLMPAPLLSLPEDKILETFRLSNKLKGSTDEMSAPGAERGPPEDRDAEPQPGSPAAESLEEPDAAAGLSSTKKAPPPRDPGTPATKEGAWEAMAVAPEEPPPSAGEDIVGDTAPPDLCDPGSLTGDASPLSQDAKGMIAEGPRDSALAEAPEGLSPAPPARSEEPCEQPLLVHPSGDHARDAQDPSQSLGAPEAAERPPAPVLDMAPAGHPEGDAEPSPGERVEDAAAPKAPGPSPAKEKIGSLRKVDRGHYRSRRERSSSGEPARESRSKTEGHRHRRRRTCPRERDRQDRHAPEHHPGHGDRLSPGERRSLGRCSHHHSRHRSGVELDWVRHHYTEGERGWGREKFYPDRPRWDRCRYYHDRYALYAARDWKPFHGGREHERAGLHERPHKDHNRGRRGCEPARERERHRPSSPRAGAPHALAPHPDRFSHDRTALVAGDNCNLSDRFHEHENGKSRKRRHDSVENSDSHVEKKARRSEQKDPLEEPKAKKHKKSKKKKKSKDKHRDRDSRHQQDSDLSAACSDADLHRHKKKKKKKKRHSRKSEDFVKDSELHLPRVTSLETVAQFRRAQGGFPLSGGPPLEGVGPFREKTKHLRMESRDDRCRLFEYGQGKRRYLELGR
Outline: (§1)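 HEK293T lysate (495 µg per sample, in Tris/CHAPS/IGEPAL buffer with protease inhibitors) was treated in triplicate with fragment at 200 µM or with DMSO for 3 h. It was then treated with Biotin-Ahx-Ub-VS (0.5 µM final) for 1 h. Labelled DUBs were NeutrAvidin-enriched, digested with LysC and trypsin, and run by diaPASEF LC-MS/MS. Spectronaut label-free quantities were global-median-normalised. Values are average log2 ratios fragment/DMSO by unpaired t-test, using proteins with ≥2 unique peptides.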

USP46 = USP46 (UniProt P62068)
Outline: as §1

USP47 = biological target: T2, USP47 (UniProt Q96K76)
T2 sequence (whole entry): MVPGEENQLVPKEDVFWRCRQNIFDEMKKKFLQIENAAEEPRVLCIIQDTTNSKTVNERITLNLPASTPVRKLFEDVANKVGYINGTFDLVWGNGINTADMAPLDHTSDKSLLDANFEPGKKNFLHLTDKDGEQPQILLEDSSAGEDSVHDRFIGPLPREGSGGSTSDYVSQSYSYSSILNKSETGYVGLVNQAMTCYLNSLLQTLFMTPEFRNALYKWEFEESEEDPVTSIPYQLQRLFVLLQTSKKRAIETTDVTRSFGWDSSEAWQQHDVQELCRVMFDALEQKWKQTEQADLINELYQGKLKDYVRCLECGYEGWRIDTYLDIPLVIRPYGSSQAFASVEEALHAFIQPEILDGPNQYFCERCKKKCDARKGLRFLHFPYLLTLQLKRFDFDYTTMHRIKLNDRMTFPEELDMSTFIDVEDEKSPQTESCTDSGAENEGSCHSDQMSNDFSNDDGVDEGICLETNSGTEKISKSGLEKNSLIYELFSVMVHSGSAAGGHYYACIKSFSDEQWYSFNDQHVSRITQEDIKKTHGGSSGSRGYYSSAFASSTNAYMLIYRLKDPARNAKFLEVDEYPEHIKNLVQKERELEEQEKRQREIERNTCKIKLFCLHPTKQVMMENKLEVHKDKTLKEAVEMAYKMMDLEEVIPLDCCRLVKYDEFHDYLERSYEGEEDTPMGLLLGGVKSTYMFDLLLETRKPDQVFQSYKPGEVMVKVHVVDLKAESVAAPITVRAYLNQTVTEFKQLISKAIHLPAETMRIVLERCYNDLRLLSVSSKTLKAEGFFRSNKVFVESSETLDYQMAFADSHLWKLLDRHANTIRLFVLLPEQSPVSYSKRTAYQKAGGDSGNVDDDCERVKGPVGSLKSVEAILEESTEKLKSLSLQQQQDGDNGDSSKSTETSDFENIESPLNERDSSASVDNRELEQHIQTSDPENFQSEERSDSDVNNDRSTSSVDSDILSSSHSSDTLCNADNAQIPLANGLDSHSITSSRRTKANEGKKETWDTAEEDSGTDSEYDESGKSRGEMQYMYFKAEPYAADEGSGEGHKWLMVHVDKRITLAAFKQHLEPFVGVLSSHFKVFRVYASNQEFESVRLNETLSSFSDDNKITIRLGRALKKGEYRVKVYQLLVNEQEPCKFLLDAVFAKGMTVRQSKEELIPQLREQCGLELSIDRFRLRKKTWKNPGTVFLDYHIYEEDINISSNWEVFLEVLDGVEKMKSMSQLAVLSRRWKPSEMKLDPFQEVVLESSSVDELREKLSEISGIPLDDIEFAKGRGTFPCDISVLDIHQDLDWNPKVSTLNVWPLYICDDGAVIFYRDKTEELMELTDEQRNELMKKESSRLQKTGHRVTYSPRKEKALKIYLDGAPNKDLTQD
Outline: as §1

USP48 = biological target: T3, USP48 (UniProt Q86UV5)
T3 sequence (whole entry): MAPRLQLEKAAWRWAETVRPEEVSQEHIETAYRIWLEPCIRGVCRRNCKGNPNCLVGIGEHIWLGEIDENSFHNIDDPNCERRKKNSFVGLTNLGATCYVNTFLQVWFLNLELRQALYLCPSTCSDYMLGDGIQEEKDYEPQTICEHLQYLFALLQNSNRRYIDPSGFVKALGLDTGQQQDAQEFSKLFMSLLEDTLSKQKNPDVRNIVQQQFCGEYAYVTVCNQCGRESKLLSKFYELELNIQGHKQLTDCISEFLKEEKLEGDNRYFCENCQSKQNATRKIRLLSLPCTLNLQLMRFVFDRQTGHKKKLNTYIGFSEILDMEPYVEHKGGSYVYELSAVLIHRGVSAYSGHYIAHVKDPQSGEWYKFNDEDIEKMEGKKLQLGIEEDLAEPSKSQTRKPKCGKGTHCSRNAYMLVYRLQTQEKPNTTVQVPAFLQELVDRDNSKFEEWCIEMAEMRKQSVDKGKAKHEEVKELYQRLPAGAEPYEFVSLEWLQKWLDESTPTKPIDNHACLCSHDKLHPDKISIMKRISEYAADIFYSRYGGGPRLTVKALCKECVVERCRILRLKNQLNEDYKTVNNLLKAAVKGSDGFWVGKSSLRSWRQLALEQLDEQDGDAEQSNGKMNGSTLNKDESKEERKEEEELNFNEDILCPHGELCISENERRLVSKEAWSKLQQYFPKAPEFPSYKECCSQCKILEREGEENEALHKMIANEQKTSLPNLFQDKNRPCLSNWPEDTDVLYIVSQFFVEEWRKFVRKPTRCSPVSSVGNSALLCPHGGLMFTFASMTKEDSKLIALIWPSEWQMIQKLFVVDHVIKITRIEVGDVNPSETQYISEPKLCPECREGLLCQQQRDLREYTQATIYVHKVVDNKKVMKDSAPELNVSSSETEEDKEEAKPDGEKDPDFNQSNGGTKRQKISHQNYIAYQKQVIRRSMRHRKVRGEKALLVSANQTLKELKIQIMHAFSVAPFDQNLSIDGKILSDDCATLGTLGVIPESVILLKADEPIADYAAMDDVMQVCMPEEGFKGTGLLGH
Outline: as §1

USP5 = biological target: T4, USP5 (UniProt P45974)
T4 sequence (whole entry): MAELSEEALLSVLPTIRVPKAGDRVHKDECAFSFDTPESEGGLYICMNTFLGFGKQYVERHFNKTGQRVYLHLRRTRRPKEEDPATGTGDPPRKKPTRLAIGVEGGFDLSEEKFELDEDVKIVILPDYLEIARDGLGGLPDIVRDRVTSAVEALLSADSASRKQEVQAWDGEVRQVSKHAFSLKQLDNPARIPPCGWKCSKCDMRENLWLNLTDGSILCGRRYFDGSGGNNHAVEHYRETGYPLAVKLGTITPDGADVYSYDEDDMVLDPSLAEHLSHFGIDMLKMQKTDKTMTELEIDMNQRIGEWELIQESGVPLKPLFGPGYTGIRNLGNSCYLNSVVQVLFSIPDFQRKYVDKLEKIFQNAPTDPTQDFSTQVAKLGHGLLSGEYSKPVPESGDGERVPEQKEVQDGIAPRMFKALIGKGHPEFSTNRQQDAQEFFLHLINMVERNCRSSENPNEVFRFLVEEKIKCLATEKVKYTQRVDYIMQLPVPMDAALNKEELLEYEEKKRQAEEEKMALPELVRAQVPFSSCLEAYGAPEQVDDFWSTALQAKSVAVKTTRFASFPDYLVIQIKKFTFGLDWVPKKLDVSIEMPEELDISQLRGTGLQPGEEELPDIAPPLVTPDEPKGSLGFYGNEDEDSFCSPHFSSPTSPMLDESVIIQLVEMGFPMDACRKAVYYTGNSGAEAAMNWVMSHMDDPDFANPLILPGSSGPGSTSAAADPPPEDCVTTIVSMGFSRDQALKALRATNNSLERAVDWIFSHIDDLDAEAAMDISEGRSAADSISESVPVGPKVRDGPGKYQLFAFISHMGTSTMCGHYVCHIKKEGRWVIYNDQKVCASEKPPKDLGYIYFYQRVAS
Outline: as §1

USP54 = USP54 (UniProt Q70EL1)
Outline: as §1

USP7 = USP7 (UniProt Q93009)
Outline: as §1

USP8 = biological target: T5, USP8 (UniProt P40818)
T5 sequence (whole entry): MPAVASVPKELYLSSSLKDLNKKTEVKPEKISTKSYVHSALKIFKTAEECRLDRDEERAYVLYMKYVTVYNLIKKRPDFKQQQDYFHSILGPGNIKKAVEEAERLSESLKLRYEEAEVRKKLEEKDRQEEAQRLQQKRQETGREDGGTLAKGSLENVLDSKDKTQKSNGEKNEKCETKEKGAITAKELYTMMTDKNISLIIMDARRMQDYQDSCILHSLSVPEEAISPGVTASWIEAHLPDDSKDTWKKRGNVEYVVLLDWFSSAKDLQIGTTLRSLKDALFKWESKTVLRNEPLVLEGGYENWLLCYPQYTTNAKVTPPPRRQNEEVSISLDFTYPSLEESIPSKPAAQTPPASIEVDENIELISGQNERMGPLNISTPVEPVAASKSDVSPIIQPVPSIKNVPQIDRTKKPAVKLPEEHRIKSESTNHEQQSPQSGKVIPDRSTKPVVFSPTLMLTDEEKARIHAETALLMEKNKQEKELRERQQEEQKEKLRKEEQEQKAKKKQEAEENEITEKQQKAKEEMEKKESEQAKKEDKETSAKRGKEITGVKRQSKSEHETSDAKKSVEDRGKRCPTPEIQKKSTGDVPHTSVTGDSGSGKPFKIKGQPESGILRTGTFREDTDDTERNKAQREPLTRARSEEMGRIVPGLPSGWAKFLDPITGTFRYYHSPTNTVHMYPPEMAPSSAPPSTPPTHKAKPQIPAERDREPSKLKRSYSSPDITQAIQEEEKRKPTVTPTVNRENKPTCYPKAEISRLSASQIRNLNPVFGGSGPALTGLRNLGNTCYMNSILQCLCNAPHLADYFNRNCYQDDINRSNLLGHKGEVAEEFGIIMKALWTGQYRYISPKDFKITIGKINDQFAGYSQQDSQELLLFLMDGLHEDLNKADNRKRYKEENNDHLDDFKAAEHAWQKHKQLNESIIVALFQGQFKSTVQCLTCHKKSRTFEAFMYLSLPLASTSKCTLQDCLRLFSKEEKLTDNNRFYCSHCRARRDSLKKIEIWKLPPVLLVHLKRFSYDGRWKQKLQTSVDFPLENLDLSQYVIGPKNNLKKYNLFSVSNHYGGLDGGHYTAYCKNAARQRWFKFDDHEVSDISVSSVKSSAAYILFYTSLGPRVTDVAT
Outline: as §1

Measured: log2 ratio of Biotin-Ahx-Ub-VS probe labelling

USP46, sequence (P62068 whole entry): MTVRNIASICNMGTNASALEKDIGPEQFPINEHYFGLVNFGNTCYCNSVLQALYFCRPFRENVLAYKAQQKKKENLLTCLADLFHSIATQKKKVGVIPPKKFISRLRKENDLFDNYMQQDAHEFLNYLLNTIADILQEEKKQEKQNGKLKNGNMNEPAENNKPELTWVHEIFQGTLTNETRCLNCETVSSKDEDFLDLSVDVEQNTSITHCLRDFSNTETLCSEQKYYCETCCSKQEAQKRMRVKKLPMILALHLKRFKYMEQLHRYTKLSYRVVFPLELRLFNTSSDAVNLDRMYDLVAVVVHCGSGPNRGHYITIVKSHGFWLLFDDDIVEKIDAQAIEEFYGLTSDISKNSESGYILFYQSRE
USP54, sequence (Q70EL1 whole entry): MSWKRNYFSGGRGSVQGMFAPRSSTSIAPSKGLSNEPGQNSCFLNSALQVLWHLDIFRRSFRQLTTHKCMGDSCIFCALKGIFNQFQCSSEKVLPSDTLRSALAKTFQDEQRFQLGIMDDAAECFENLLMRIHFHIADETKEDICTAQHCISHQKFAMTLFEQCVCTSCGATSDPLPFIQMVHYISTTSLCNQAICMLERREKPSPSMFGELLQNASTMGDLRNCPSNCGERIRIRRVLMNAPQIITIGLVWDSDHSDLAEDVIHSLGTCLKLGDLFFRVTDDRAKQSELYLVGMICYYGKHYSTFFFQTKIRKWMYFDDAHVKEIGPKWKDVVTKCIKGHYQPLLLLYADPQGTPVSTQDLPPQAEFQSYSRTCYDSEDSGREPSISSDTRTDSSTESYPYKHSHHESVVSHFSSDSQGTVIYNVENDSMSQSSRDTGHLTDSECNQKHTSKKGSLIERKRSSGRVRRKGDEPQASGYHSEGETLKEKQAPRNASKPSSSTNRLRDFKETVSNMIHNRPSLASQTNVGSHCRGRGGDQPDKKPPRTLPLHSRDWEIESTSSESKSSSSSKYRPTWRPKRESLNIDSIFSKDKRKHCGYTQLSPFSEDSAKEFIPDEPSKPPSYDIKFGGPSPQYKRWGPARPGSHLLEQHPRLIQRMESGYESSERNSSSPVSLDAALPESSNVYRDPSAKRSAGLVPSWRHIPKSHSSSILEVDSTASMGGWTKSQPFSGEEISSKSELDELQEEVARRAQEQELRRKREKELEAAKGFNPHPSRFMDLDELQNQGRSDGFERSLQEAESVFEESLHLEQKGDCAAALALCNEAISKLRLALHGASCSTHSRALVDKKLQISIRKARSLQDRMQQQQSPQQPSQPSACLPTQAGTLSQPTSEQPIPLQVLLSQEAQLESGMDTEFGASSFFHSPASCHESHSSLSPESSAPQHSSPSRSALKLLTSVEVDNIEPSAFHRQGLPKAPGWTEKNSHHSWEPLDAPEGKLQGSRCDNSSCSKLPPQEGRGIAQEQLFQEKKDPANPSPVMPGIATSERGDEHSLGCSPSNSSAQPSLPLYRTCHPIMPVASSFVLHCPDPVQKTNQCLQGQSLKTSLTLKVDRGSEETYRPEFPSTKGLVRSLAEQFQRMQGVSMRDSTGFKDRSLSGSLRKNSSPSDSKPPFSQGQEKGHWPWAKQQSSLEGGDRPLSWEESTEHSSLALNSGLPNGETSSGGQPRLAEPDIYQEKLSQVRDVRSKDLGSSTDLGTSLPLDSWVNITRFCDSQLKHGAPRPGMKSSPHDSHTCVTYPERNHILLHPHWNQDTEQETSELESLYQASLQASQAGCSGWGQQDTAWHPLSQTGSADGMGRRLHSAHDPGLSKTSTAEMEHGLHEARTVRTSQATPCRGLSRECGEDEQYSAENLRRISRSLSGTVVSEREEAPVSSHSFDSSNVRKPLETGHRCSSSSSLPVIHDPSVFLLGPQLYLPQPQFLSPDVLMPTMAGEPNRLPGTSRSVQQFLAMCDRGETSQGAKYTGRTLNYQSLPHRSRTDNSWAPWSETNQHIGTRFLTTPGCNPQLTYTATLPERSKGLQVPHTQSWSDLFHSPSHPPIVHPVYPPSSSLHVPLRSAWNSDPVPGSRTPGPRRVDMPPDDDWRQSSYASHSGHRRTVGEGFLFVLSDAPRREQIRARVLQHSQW
USP7, sequence (Q93009 whole entry, looked up): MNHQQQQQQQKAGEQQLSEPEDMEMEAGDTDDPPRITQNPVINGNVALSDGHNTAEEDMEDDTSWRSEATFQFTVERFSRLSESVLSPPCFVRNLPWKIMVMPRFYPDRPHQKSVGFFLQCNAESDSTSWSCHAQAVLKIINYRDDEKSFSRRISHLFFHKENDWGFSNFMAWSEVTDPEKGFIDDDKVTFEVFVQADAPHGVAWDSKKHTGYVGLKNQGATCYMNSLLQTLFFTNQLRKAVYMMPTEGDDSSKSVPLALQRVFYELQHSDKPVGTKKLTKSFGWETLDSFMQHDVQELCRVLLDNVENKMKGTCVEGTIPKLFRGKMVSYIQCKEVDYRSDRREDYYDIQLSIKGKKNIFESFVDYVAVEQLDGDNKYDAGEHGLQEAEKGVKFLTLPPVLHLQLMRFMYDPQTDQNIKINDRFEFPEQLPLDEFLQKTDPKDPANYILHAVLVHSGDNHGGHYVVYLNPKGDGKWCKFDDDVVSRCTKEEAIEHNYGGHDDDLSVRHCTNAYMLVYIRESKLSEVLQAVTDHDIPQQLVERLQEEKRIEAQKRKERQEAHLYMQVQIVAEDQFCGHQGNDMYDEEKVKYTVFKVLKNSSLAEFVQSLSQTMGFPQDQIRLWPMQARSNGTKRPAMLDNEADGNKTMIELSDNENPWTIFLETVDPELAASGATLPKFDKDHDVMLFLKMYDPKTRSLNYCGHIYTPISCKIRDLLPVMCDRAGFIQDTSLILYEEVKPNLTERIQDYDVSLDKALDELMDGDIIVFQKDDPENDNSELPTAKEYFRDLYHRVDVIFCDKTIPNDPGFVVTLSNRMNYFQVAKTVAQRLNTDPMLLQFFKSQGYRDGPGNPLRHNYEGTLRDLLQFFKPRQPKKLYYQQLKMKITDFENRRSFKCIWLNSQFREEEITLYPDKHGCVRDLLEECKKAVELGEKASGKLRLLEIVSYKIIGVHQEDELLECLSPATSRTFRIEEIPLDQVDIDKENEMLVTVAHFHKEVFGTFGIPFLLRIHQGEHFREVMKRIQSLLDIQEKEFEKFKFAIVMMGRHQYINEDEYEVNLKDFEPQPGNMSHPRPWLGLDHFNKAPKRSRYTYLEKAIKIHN

O=C(CCl)N1CCC(S(=O)(=O)c2ccc(F)cc2)CC1
inactive: USP42 -0.133 | USP46 -0.0321 | USP47 -0.145 | USP48 -0.355 | USP5 0.248 | USP54 0.501 | USP7 -0.535 | USP8 -0.0595
